Screening results as filed in PubChem BioAssay.
Shown are actives, neighbours in structure and some others; about 1.1% of the full set was active somewhere.
gsp antag: antagonizes gsp, the McCune-Albright syndrome mutation | gsp-mutant cells, cAMP HTRF, 30 min | AID 624288 | Potency, µM (titrated, usually from 76.9 µM), for inactives: at the highest dose activity change, negative = inhibition, hits mostly inhibitors | actives 0.4% (n = 340,000); calls by dose curve; cell line not stated here;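 note: intracellular cAMP measured with PDE inhibitor Ro 20-1724 present during compound exposure; potency is the fitted concentration of half-maximal effect; % is set by controls: 0 for no effect and ±100 for the full control effect; nearly all actives have a fitted effect of over 65% in size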
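Cells in G418 medium, seeded 16-24 h, 37C; buffer exchange to DPBS + 1 mM CaCl2, 0.5 mM MgCl2, 0.05% BSA; cpds in DMSO + […] (300 uM stock), 30 min 37C; HTRF cAMP detection.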
RXFP1 antag: RXFP1 (human) relaxin receptor antagonism; Q9HBX9; HEK293-RXFP1, relaxin-stimulated cAMP HTRF, 30 min; active compounds read low; activity change, negative = inhibition, % at 57.5 µM; actives 0.59% (n = 350,000); AID 1259400;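 active = activity change of -60% or lower, but not beyond a set lower limit; inconclusive = change between -60% and -40%, or beyond the set limit; inactive = change above -40%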; note: % is set by controls: 0 for no effect and ±100 for the full control effect
gsp ag: gsp mutant agonism; actives 0.13% (n = 340,000); AID 624287; gsp mutant cells, cAMP HTRF, 30 min; Potency, µM (series often up to 76.9 µM), without a hit: at the highest dose activation (cAMP increase), actives largely listed as activators; active = well fitted activation curve with a large enough effect; inconclusive = small, poorly fitted or top-dose-only effect, or another doubt; inactive = no such curve, though single readings can be large or run the other way; cell line not stated here;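 note: phosphodiesterase inhibitor Ro 20-1724 added with compounds to block cAMP breakdown; potency is the fitted concentration of half-maximal effect; nearly all actives have a fitted effect of over 60% in size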
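Cells stably selected in G418 were plated at 2000/well, grown 16-24 hr, then given compounds in DMSO with the PDE inhibitor […] (300 uM solution added) for 30 min at 37C; cAMP was read by HTRF.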
TRPV1 potentiator: potentiators of human vanilloid receptor 1 (TRPV1); Q8NER1; TRPV1-expressing cells, Fluo-8 calcium influx, capsaicin EC20 potentiation; potentiation, % at 8.33 µM; actives 0.02% (n = 320,000); AID 540277; in the data active = potentiation above about 80%; inconclusive = between about 30% and that limit; note: 0% is about no effect
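Cells expressing TRPV1 were dye-loaded with Fluo-8 and read kinetically: 10 s baseline, 3 min after compound (agonist portion), then 2 min after EC20 capsaicin (allosteric enhancer portion). Calcium-bound dye fluorescence at 480/520 nm.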
TRPV1 ag: activates the human vanilloid receptor TRPV1 | actives 0.19% (n = 320,000) | Q8NER1 | AID 540275 | activation, % at 8.33 µM | TRPV1-expressing cells, Fluo-8 calcium influx, agonist mode; in the data active = activation above about 80%; inconclusive = between about 30% and that limit; note: 0% is about no effect
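TRPV1-expressing cells were cultured overnight at 35.5C and loaded with Fluo-8 calcium dye for 40 to 90 min at room temperature. After a 10 s baseline, compound was added and calcium influx was read kinetically for 3 min (ex 480/em 520 nm).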
RXFP1 agonist: activates the human relaxin receptor RXFP1; Q9HBX9; HEK293T-RXFP1 cAMP TR-FRET, 30 min; response scale: percent of porcine relaxin response, buffer zero; Potency, µM (highest dose often 57.5 µM), inactives show at the highest dose activation, actives largely listed as activators; actives 0.3% (n = 370,000); active = well fitted activation curve with a large enough effect; inconclusive = small, poorly fitted or top-dose-only effect; note: potency is the fitted concentration of half-maximal effect; % is set by controls: 0 for no effect and ±100 for the full control effect; nearly all actives have a fitted effect of over 60% in size
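Agonist response is measured as cAMP accumulation in an RXFP1-transfected HEK293T line under PDE4 inhibition. Values are scaled between buffer-only and 29 nM porcine relaxin, and EC50s come from standard Hill equation fits.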
Active calls of the source: *; [ ] = dose if it differs, or a comment.

CC(=O)c1cccc(NC(=O)NC2CCCc3ccccc32)c1 (stereo not given) was read as gsp antag 1.8%, RXFP1 antag 3.5, gsp ag 10.8%, TRPV1 potentiator 3.6, TRPV1 ag 82.6* and RXFP1 agonist 0.3%.
O=C(O)c1cc(-c2ccc(Br)s2)nc2ccccc12 was read as gsp antag -12.6%, RXFP1 antag -6.1, gsp ag inconclusive, TRPV1 potentiator 12.8, TRPV1 ag 1.0 and RXFP1 agonist 2.82µM*.
`COCCCNC(=S)N(CCCN(C)C)Cc1cc2cc3c(cc2[nH]c1=O)OCCO3` gave gsp antag -5.1%, RXFP1 antag -1.9, gsp ag 13.4%, TRPV1 potentiator 10.4, TRPV1 ag -0.8 and RXFP1 agonist 2.1%.
Screening O=C1/C(=C/c2ccccn2)SC(=S)N1Nc1ncc(C(F)(F)F)cc1Cl returned gsp antag inconclusive, RXFP1 antag -71.8* and gsp ag -7.0%.
CCCCOCCCNc1ncnc2c1[nH]c1ccccc12 was read as gsp antag 7.94µM*, RXFP1 antag -2.7, gsp ag 0.4%, TRPV1 potentiator -28.4, TRPV1 ag inconclusive and RXFP1 agonist -2.8%.
O=C(NC1CCCC1)c1cc(COc2ccc3ncccc3c2)on1 was read as gsp antag -22.1%, RXFP1 antag 5.9, gsp ag 9.5%, TRPV1 potentiator 1.1, TRPV1 ag 6.1 and RXFP1 agonist 0.9%.
For CCCSc1nnc2c(n1)OC(CC)N(C(C)=O)c1ccccc1-2 (stereo not given) the results were RXFP1 antag -6.5 and RXFP1 agonist 5.3%.
Screening Cc1ccc(S(=O)(=O)Nc2ccc(C(=O)N3CCOCC3)cc2)cc1 returned gsp antag -8.4%, RXFP1 antag 15.1, gsp ag 20.6%[15.4 µM], TRPV1 potentiator 25.3, TRPV1 ag -2.0 and RXFP1 agonist 1.7%.
CCOC(=O)Cn1nnc(-c2ccccc2)n1 was read as gsp antag -17.8%, RXFP1 antag 7.4, gsp ag -8.3%, TRPV1 potentiator 0.4, TRPV1 ag 3.4 and RXFP1 agonist -1.5%.
Screening O=C(COc1cccc2ccccc12)Nc1cc(Cl)ccc1C(=O)O returned gsp antag inconclusive, RXFP1 antag -81.0*, gsp ag 14.8%[15.4 µM], TRPV1 potentiator 2.6, TRPV1 ag 3.3 and RXFP1 agonist 1.5%.
Screening COC(=O)C[C@@H]1C[C@H]2c3cc(NC(=O)C4CCC4)ccc3O[C@H]2[C@@H](CO)O1 returned RXFP1 antag 4.6 and gsp ag inconclusive.
`Cc1nn(-c2cccc(Cl)c2)c2c1C(c1ccncc1)C(C#N)=C(N)O2` (stereo not given) gave gsp antag 39.8µM*, RXFP1 antag -7.2, gsp ag -0.6%, TRPV1 potentiator -3.9, TRPV1 ag 6.6 and RXFP1 agonist -0.1%.
`Cc1cccc(N2CCN(C(=O)C3CCN(S(=O)(=O)c4cccc5nsnc45)CC3)CC2C)c1` (stereo not given) gave gsp antag 35.5µM*, RXFP1 antag -8.4, gsp ag 16.7%, TRPV1 potentiator -11.6, TRPV1 ag 1.5 and RXFP1 agonist 0.3%.
Screening CC12CCC3c4ccc(O)cc4CCC3C1CC(=NO)C2O (stereo not given) returned gsp antag -0.7%, RXFP1 antag 4.6 and gsp ag -0.5%.
`Cc1cccc(Nc2nc(N)c([N+](=O)[O-])c(N3CCC(C)CC3)n2)c1` gave gsp antag -8.0%, RXFP1 antag -68.7*, gsp ag 28.4%[15.4 µM], TRPV1 potentiator 9.9, TRPV1 ag 0.4 and RXFP1 agonist 1.3%.
Screening Cc1ccc(C(=O)NC(Cc2ccccc2C(F)(F)F)C(=O)O)cc1 (stereo not given) returned gsp antag 5.6%.
Screening Cc1cc(C)c(OCC(=O)OCC(=O)NNC(=O)c2ccccc2F)c(C)c1 returned gsp antag -1.5%, RXFP1 antag 2.9, gsp ag 22.5%, TRPV1 potentiator -4.2, TRPV1 ag -1.9 and RXFP1 agonist 3.6%.
